The results in this text go back to publication PMC5540273 (PLoS ONE, 2017).

One assay concerns T1, JNK2.
T1 construct: gene MAPK9

The test system of a further assay is T2, JNK3.
T2 construct: gene MAPK10

The subject of the next assay is T3, LOK.
T3 construct: gene STK10

The test system of another assay is T4, JNK1.
T4 construct: gene MAPK8

The subject of assay [1] is JAK2(JH1domain-catalytic).
The test system of another assay is T5, IKK-epsilon.
T5 construct: gene IKBKE

Assay [2] has as its system JAK1(JH2domain-pseudokinase).
The test system of assay [3] is JAK1(JH1domain-catalytic).
The test system of assay [4] is JAK3(JH1domain-catalytic).
For the next assay, the system named is T6, IKK-beta.
T6 construct: gene IKBKB
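Note: kd values determined as follow-up on hits from a single-replicate KINOMEscan panel screen.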

By Kd is commonly meant a measure of binding affinity in units of concentration. Higher therefore signals weaker binding. As to `CN1CCC(n2cnc(-c3ccc(F)cc3)c2-c2ccnc(NC3CCNCC3)n2)CC1` [SB-229482], the equilibrium dissociation constant (Kd) was 0.17 µM with JNK2 and 0.14 µM in the assay with JNK3.
In turn, `O=C(Nc1n[nH]c2nc(-c3ccco3)c(Br)cc12)c1ccc(CN2CCCC2)cc1.O=C(O)[C@H](O)[C@@H](O)C(=O)O` [SB-742352] yielded an equilibrium dissociation constant (Kd) in the assay with KIT of 0.066 µM.
For `COC(=O)c1cccc(NC(=O)NCCNc2ccnc(Nc3ccc(F)cc3)n2)c1` [GSK1379883], the dissociation constant (Kd) with HUNK was over 10 µM.
With `CCCc1ccc(S(=O)(=O)NC2CCN(c3ccnc(Nc4ccc(OC)cc4)n3)C2)cc1` (centres unmarked) [GSK1379737], the equilibrium dissociation constant (Kd) was over 10 µM with LIMK2 and 8.7 µM with LTK.
In turn, `COc1ccc(NC(=O)Nc2ccc(C)c(-c3ccc(C(=O)Nc4ccncc4)cc3)c2)cc1` [GSK1398475] yielded a Kd in the assay on KIT of 0.044 µM.
Still for that read-out and setting: the figure for `Cn1cc(-c2ccc3c(c2)CCN3C(=O)Cc2cccc(C(F)(F)F)c2)c2c(N)ncnc21` [GSK2606414] is 5.2 µM.
In the assay with LOK, `COc1cc2ncnc(Nc3ccc(OCc4ccccc4Br)c(Cl)c3)c2cc1OC.Cl` [GI261590] displayed a Kd of 2 µM.
`Oc1ccc2ncnc(Nc3ccc(OCc4ccccc4)cc3)c2c1` [GI262866] returned a Kd with LTK of over 10 µM.
Take `O=C(Nc1ccccc1F)NC1CCN(c2ccnc(Nc3ccc(F)cc3)n2)C1` (centres unmarked) [GSK1379722]: the dissociation constant Kd in the assay on ICK and with IGF1R was over 10 µM each time.
On to `COc1cc2c(Nc3cccc(NC(=O)c4ccccc4)c3)ncnc2cc1OCCCN1CCOCC1` [GSK223810], for which the Kd in the assay on KIT worked out at 0.3 µM; in the assay with LCK, 0.39 µM; with LYN, 0.13 µM.
Take `COC(=O)c1c(-c2ccccc2)c2cc(Cl)ccc2c(=O)n1Cc1ccc(S(C)(=O)=O)cc1`: the Kd came to 0.061 µM in the assay on JNK1, 0.044 µM in the assay with JNK2 and 0.014 µM in the assay with JNK3.
For the compound `Fc1cccc(COc2ccc(Nc3ncnc4sc(-c5ccc[nH]5)cc34)cc2Cl)c1` [GW707818], in [1], the Kd is over 10 µM.
As for `O=C(Nc1ccccc1)Nc1ccc(Oc2ccc3nccn3n2)cc1`, in the assay on KIT, the dissociation constant Kd worked out at 0.099 µM.
On to `CCc1nc(-c2cccc(C)c2)c(-c2ccnc(NC(=O)c3ccccc3)c2)s1`, for which the Kd was over 10 µM with IKK-epsilon, 0.19 µM in the assay with JNK3 and over 10 µM in the assay on LATS2.
In assay [2], `CC(C)(C)c1ccc(-n2cnc3c(N)ncnc32)cc1` [SKF-97263] registered a Kd of 0.25 µM.
Take `C[C@@H]1CCN(C(=O)CO)C[C@@H]1N(C)c1ncnc2[nH]ccc12`: the Kd in assay [3] was 0.12 µM; in [1], 0.011 µM; in [4], 0.0036 µM.
`Cl.c1ccc(Cn2ccc3cc(Nc4ncnc5ccccc45)ccc32)cc1` [GW275568] yielded a Kd in assay [1] of over 10 µM.
On to `CC(=O)Nc1n[nH]c2ncc(-c3ccccc3)cc12` [SB-548492], for which the dissociation constant Kd in assay [2] is 0.38 µM.
For the compound `Cn1ccc2ncnc(Oc3ccc(NC(=O)Nc4cccnc4)c(Cl)c3)c21`, binding in the assay with KIT was put at a Kd of 0.047 µM.
In the assay with LATS1, `COc1ccc(-c2oc3ncnc(N)c3c2-c2ccc(OC)cc2)cc1` [SB-589132] showed an equilibrium dissociation constant (Kd) of over 10 µM.
In turn, `Cl.Cl.c1ccc(-c2cc3ccncc3cc2OC2CCNCC2)cc1` [GSK1122999] yielded a dissociation constant Kd in the assay on IKK-beta of 0.024 µM.
For `CN1c2ccc(-c3ccc(C(=O)NCCO)cc3)cc2-c2[nH]ncc2S1(=O)=O`, the dissociation constant Kd in assay [4] amounted to 6.8 µM.
On to `Nc1nc(-c2ccc3c(N)n[nH]c3c2)cc(N2CCC[C@@H](C(=O)Nc3ccccc3)C2)n1.O=C(O)C(F)(F)F.O=C(O)C(F)(F)F` [GSK2288359], for which the Kd (in the assay on IGF1R; in assay [1]) was over 10 µM throughout.
Take `Cc1ccc(NC(=O)c2cccc(C#N)c2)cc1-c1ccc(C(=O)Nc2ccncc2)cc1` [GSK1398463]: the figures for the Kd in the assay with KIT and with LCK were 0.31 µM and 0.56 µM, respectively.
In turn, `CNc1nccc(-c2c(-c3ccc(F)cc3)ncn2CCCN2CCOCC2)n1` [SB-222516] came in with a Kd with LIMK2 of over 10 µM.
